The results in this text go back to PubChem BioAssay.

Experiment [1] in a line: resazurin metabolic signal in HepG2 cells – cell-based, resazurin fluorescence, 24 h, PK04 Diversity Set, profiling panel (AID 1172). Also: test concentration not given here. As to conditions: HepG2 viability, higher = more signal.
Experiment [2] in a line: budding yeast growth changes without added modifier – OD600, strain BY4716, 24 h, basal condition, primary screen (AID 1173). As to conditions: S. cerevisiae BY4716 growth, OD600, 24 h; higher = more signal, called active from +8 up or from −8 down.
Experiment [3] is described as follows: viability profiling in MM1S myeloma cells – cell-based, resazurin fluorescence, basal, 24 h, PK04 Diversity Set, profiling panel (AID 1174).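 Also: MM1S multiple myeloma cell line; test concentration not given here.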 The settings on record: higher = more signal, called active from +8 up or from −8 down.
Experiment [4] has as its target Dihydroorotate dehydrogenase (quinone), mitochondrial (Plasmodium falciparum (isolate 3D7)) (UniProt Q08210). Briefly: inhibition of P. falciparum DHODH – biochemical, C-terminal His tag, absorbance 600 nm, primary screen (AID 1175).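 Also: recombinant parasite enzyme with a five histidine tag at its C terminus; test concentration not given here.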 The settings on record: PfDHODH enzyme, DCIP absorbance 600 nm; higher = more signal, called active from +8 up or from −8 down.
Experiment [5] can be described thus: inhibition of PAO1 biofilm formation – strain PAO1, LB-PBS medium, absorbance 600 nm, primary screen (AID 1176). Also: test concentration not given here. As to conditions: P. aeruginosa PAO1 growth/biofilm, A600, 12 h; higher = more signal.
Experiment [6] is described as follows: growth modulation of vineyard yeast isolate – strain RM11-1a, OD600, basal, 24 h, primary screen (AID 1177).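 Also: cultures grown under basal conditions with no added stressor; test concentration not given here.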 The settings on record: S. cerevisiae RM11-1a growth, OD600, 24 h; higher = more signal, called active from +8 up or from −8 down.
A short description of experiment [7]: growth of efflux-deficient E. coli DRC39 – strain DRC39, OD650, 24 h, E. coli filamentation inducers, primary screen (AID 1178).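 Also: growth measured as culture turbidity by optical density at 650 nm; test concentration not given here.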 The settings on record: E. coli DRC39 acrAB, higher = more signal, called active from +8 up or from −8 down.
The nature of experiment [8]: growth of efflux-deficient E. coli DRC39 – strain DRC39, OD650, 48 h, E. coli filamentation inducers, primary screen (AID 1179).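 Also: screen aims at cell division blockers that make cells filament.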 The settings on record: E. coli DRC39 delta-acrAB growth, higher = more signal, called active from +8 up or from −8 down.
The nature of experiment [9]: viability profiling in RPMI8226 myeloma cells – cell-based, resazurin fluorescence, basal, 24 h, PK04 Diversity Set, profiling panel (AID 1180).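 Also: RPMI8826 multiple myeloma cell line at 5000 cells per well; test concentration not given here.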 The settings on record: higher = more signal.
Experiment [10] addresses E3 ubiquitin-protein ligase XIAP (Homo sapiens) (UniProt P98170). Put plainly: small molecules binding XIAP protein – biophysical, small-molecule microarray, fluorescence 635 nm, primary screen (AID 1181).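 Also: score merges 667 nm emission and signal to noise over triplicate slides.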 As to conditions: higher = more signal.

Calls of active or inactive are those of the source. Unless noted, no rule for the calls is given here.

Sequence of Dihydroorotate dehydrogenase (quinone), mitochondrial (Plasmodium falciparum (isolate 3D7)) (Q08210 whole entry, looked up): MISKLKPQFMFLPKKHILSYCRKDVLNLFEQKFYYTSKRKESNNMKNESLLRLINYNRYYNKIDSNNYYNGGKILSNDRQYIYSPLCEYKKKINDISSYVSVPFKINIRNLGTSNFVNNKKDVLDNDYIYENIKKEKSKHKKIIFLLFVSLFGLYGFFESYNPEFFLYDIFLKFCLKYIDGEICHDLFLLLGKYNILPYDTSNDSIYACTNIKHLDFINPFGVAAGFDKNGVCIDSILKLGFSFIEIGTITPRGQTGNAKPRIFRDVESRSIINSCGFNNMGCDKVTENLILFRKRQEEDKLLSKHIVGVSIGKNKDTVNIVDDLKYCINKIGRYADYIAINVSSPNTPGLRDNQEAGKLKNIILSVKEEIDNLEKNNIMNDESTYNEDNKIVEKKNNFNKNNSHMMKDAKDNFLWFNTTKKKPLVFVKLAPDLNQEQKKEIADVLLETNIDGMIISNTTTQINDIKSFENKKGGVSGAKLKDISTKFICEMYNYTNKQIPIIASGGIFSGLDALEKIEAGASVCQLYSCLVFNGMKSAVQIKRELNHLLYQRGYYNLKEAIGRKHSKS
Sequence of E3 ubiquitin-protein ligase XIAP (Homo sapiens) (P98170 whole entry, looked up): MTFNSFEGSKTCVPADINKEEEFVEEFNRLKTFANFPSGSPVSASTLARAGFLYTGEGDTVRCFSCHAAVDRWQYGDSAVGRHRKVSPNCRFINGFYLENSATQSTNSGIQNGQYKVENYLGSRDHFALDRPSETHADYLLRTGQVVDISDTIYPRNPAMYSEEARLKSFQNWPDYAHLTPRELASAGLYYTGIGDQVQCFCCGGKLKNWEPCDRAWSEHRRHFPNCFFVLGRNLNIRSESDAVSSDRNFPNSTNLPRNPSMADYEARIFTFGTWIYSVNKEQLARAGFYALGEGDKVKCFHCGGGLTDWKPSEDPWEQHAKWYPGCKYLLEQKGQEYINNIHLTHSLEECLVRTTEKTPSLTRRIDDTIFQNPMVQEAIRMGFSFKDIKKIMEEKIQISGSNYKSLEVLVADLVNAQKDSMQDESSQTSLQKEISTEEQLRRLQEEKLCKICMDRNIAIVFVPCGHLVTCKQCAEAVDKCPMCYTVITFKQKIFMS

As for `C[C@@H](c1ccccc1)N1C(=O)[C@H]2[C@H]3[C@H](O)[C@H](O)CC(=NO[C@@H]4O[C@H](CO)[C@@H](O)[C@H](O)[C@H]4O)[C@@H]3CC[C@H]2C1=O`, the z-score is -0.416 in [1]; 0.0492 (inactive) in [2]; -0.671 (inactive) in [3]; 0.14 (inactive) in experiment [5]; -0.294 (inactive) in experiment [6]; -0.403 (inactive) in experiment [7]. Besides, the z-score in experiment [8] is 0.334 (inactive); in experiment [9], -0.361. In addition, the composite z-score was -0.337 (inactive) in [4] and -0.254 in experiment [10].

As for `COC(=O)CC=C[C@@H](C)[C@@H](C=NO[C@@H]1O[C@H](COC(C)=O)[C@@H](OC(C)=O)[C@H](OC(C)=O)[C@H]1OC(C)=O)OC`, the z-score in experiment [1] was 0.992; in experiment [2] it was -0.298 (inactive); in experiment [3] it was -0.205 (inactive); in [5] it was 0.0738 (inactive); in experiment [6], -0.0389 (inactive); in [7], -1.03 (inactive). Besides, the z-score was -0.932 (inactive) in experiment [8] and 0.672 in experiment [9]. Also, the composite z-score in experiment [4] was 0.159 (inactive); in experiment [10], 0.127.

Turning to `C[C@@H](c1ccccc1)N1C(=O)[C@H]2[C@H]3[C@H](O)[C@H](O)CC(=O)[C@H]3CC[C@H]2C1=O`, the z-score in [1] was -0.137; in experiment [2], -0.491 (inactive); in experiment [3], 0.162 (inactive); in experiment [5], 0.128 (inactive); in experiment [6], -0.218 (inactive); in experiment [7], 0.366 (inactive). Further, the z-score in experiment [8] is 0.53 (inactive); in experiment [9], 0.033. Moreover, the composite z-score in [4] was -0.736 (inactive); in experiment [10], 0.0641.

With `COC(=O)[C@H](C)NC(=O)CCC1CC(OC(=O)NCc2cccc3ccccc23)CC2(CCCC(COC(=O)NCC(c3ccccc3)c3ccccc3)O2)O1` (stereo not given in full), the z-score was 1.64 in experiment [1]; -0.425 (inactive) in experiment [2]; 0.945 (inactive) in [3]; -1.24 (inactive) in [5]; 0.15 (inactive) in experiment [6]; 0.0127 (inactive) in experiment [7]. Also, the values for the z-score in [8] and in [9] were 0.393 (inactive) and 1.04, respectively. The composite z-score in [4] was 0.0975 (inactive); in [10] it was -0.108.

On to `O=c1n(Cc2cc3c(cc2Cl)OCO3)c(=O)n2n1CC[C@@H]1C(=NOCc3ccccc3)[C@H]3O[C@H]3[C@@H](O)[C@@H]12`, for which the z-score in [1] is -0.0806; in [2] it was -1.61 (inactive); in experiment [3], -0.595 (inactive); in experiment [5] it was 0.14 (inactive); in experiment [6] it was -1.8 (inactive); in experiment [7] it was -0.485 (inactive). The z-score is -0.628 (inactive) in experiment [8] and -1.02 in experiment [9]. The composite z-score is -1.22 (inactive) in [4] and -0.0365 in experiment [10].

`CO[C@H]1COC(=O)CCC[C@@H](C)[C@H](OC)COC(=O)[C@@H](C)NC(=O)CC=C[C@@H]1C`: the z-score in [1] is 0.0039; in experiment [2], 0.315 (inactive); in experiment [3], 0.77 (inactive); in experiment [5] it was -1.46 (inactive); in experiment [6] it was -1.07 (inactive); in experiment [7], -1 (inactive). Further, the z-score in experiment [8] was -0.345 (inactive); in experiment [9], 0.0228. Besides, the composite z-score in [4] was -2.33 (inactive); in [10], -0.138.

As for `CCOC(=O)[C@H](Cc1ccccc1)NC(=O)CCC1CC(OC(=O)NCCc2ccc(F)cc2)CC2(CCCC(COC(=O)NCCCN3CCCC3=O)O2)O1` (stereo not given in full), the z-score is -0.0038 in [1]; -0.196 (inactive) in experiment [2]; 0.374 (inactive) in experiment [3]; 0.781 (inactive) in experiment [5]; -1.25 (inactive) in experiment [6]; -0.198 (inactive) in [7]. Further, the z-score in experiment [8] was -0.926 (inactive); in [9] it was 0.898. Also, the composite z-score in experiment [4] is -1.73 (inactive); in experiment [10], -0.0622.

On to `Cn1c(=O)n2n(c1=O)[C@H]1[C@H](O)[C@@H]3O[C@@H]3C(=O)[C@H]1CC2`, for which the z-score was -0.12 in experiment [1]; 0.243 (inactive) in [2]; -0.871 (inactive) in [3]; -0.343 (inactive) in experiment [5]; 0.723 (inactive) in experiment [6]; 0.463 (inactive) in [7]. Further, the z-score in [8] was 0.166 (inactive); in [9], -0.52. Also, the figures for the composite z-score in [4] and in experiment [10] were 0.438 (inactive) and 0.0799, respectively.

Consider `O=C1[C@H]2[C@H]3[C@H](O)[C@H](O)CC(=NOCc4ccccc4)[C@@H]3CC[C@H]2C(=O)N1Cc1ccc2c(c1)OCO2`, for which the z-score in experiment [1] is 1.03; in [2], -0.419 (inactive); in experiment [3] it was 0.0481 (inactive); in [5] it was 0.07 (inactive); in [6], -0.0921 (inactive); in [7], 0.419 (inactive). The results for the z-score in experiment [8] and in experiment [9] were 0.128 (inactive) and 1.01, respectively. The composite z-score in experiment [4] is -0.0799 (inactive); in [10], -0.0377.

With `C#CCCCON=C1C[C@@H](O)[C@@H](O)[C@@H]2[C@@H]3C(=O)N(c4cccc(Oc5ccccc5)c4)C(=O)[C@@H]3CC[C@H]12`, the z-score is 0.331 in experiment [1]; -0.351 (inactive) in experiment [2]; 1.08 (inactive) in [3]; 0.553 (inactive) in experiment [5]; -0.0064 (inactive) in experiment [6]; 0.899 (inactive) in [7]. In addition, the z-score in experiment [8] was 0.401 (inactive); in experiment [9] it was 1.94. The composite z-score in [4] is -1.48 (inactive); in experiment [10], -0.0832.

With `CCCCC#C[C@@H]1C=C[C@H](Oc2cc(OC)c(OC)c(OC)c2)[C@@H](COC(=O)OCC)O1`, the z-score in experiment [1] is -0.826; in [2], -0.535 (inactive); in experiment [3], -1.03 (inactive); in experiment [5] it was 0.806 (inactive); in [6], 0.628 (inactive); in experiment [7] it was 1.02 (inactive). Moreover, the z-score in experiment [8] was 0.751 (inactive); in experiment [9], -0.65. For the same molecule, the composite z-score in [4] was -1.48 (inactive); in experiment [10], -0.113.

Take `CCN1C(=O)[C@H]2[C@H]3[C@H](O)[C@H](O)CC(=NO[C@@H](C)c4cn([C@H](CO)Cc5ccccc5)nn4)[C@@H]3CC[C@H]2C1=O`: the z-score in experiment [1] was -0.817; in [2], 0.833 (inactive); in experiment [3], -0.866 (inactive); in experiment [5], 0.135 (inactive); in experiment [6] it was 0.47 (inactive); in experiment [7], 0.121 (inactive). Further, the z-score is -0.336 (inactive) in experiment [8] and -0.504 in [9]. In addition, the composite z-score was -0.642 (inactive) in experiment [4] and 0.0451 in experiment [10].

As to `COc1ccc(O[C@H]2C=C[C@@H](c3ccccc3)O[C@@H]2CON=C(C)C)cc1`, the z-score in experiment [1] is 0.163; in [2], -0.964 (inactive); in experiment [3], -0.253 (inactive); in experiment [5], 0.936 (inactive); in experiment [6], 0.267 (inactive); in experiment [7] it was 0.366 (inactive). Also, the z-score is -1.8 (inactive) in experiment [8] and 0.224 in experiment [9]. The composite z-score in experiment [4] was 0.271 (inactive); in experiment [10] it was 0.511.
